About 83,000 compounds went through this panel and 20% of them were active in at least one assay; those are over-represented in the sample as a whole.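 96-well plates, one dose, 48 hours. Percent growth reported; active if below 10.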 Values without a mark were called inactive. Active and inactive are the calls of the source.
Columns and labels:
Assay in all cases: NCI-60 one-dose screen, 48 h (100 = growth as untreated, 0 = no growth, -100 = all killed)
Settings in all cases: 10 µM unless noted
[1] = test system: SR leukemia
[2] = test system: RPMI-8226 leukemia
[3] = test system: OVCAR-8 ovarian
[4] = test system: OVCAR-5 ovarian
[5] = test system: OVCAR-4 ovarian
[6] = test system: SK-OV-3 ovarian
[7] = test system: IGROV1 ovarian
[8] = test system: OVCAR-3 ovarian
[9] = test system: HS 578T breast
[10] = test system: NCI/ADR-RES ovarian
[11] = test system: T-47D breast
[12] = test system: BT-549 breast
[13] = test system: MDA-MB-435 melanoma
[14] = test system: SW-620 colon
[15] = test system: MCF7 breast
[16] = test system: HCT-116 colon
[17] = test system: HCC-2998 colon
[18] = test system: KM12 colon

Structure (SMILES)	growth [1]	growth [2]	growth [3]	growth [4]	growth [5]	growth [6]	growth [7]	growth [8]	growth [9]	growth [10]	growth [11]	growth [12]	growth [13]	growth [14]	growth [15]	growth [16]	growth [17]	growth [18]
COc1ccc(/C=N\NC(=O)CN2CCN(c3cc4c(cc3F)c(=O)c(C(=O)N/N=C/c3ccc(OC)c(OC)c3)cn4C3CC3)CC2)cc1OC	3.52% (active)	4.84% (active)	13.3%	26.4%	-2.98% (active)	17.1%	4.1% (active)	-5.57% (active)	-4.8% (active)	100%	3.79% (active)	-11.1% (active)	-49.7% (active)	4.64% (active)	-4.9% (active)	13.3%	-10.8% (active)	7.04% (active)
CC(=O)Nc1ccc(/C=C/C(=O)c2ccccc2)cc1	3.34% (active)	-8.05% (active)	98.4%	113%	106%	101%	43%	57.6%	81.7%	103%	73.9%	86.2%	114%	53.2%	56.4%	77%	113%	46.6%
C[n+]1c(/C=C/c2c(O)ccc3ccccc23)ccc2ccccc21	-36.2% (active)	3.79% (active)	21.3%	77.3%	28.3%	50.6%	45.2%	-20.5% (active)	55.7%	25.2%	26.6%	27.9%	25.6%	17%	15.9%	-13.9% (active)	59.8%	38.7%
S=c1[nH]nc(-c2cc3ccc2CCc2ccc(cc2)CC3)n1-c1ccccc1	96.6%	94.5%	102%	103%	83.1%	111%	100%	104%	116%	99.8%	89.1%	108%	93.3%	97.5%	85.3%	88.1%	113%	98.2%
COC(=O)[C@]12CC[C@@H](C)[C@H](C)[C@@H]1C1=CC[C@@H]3[C@@]4(C)C(C=O)=C[C@@](C)(COC(=O)c5ccco5)[C@@H]4[C@H](O)C[C@@]3(C)[C@]1(C)CC2	0.404% (active)	-26.8% (active)	-3.22% (active)	-20.9% (active)	-0.264% (active)	18.7%	5.24% (active)	-75.5% (active)	-9.48% (active)	0.299% (active)	13.4%	-3.09% (active)	-57.4% (active)	-55.7% (active)	-19.2% (active)	-75.8% (active)	-84.8% (active)	-56.8% (active)
CC(C)NCCCNC1=C(Cl)C(=O)c2ccccc2C1=O	-22.7% (active)	68.4%	56.9%	138%	84.1%	107%	-51.3% (active)	40.8%	27.7%	90.5%	101%	99.8%	-66% (active)	-30.7% (active)	63.4%	70.7%	59.7%	87.2%
CCN(CC)c1ccc2[nH]c3c(C(N)=O)cc(=O)c(=O)c=3oc2c1	5.09% (active)	-1.62% (active)	0.295% (active)	15.1%	2.07% (active)	19.9%	-44.4% (active)	-35.9% (active)	2.92% (active)	-0.316% (active)	-0.924% (active)	38.9%	-4.76% (active)	9.8% (active)	-31.5% (active)	-10.9% (active)	-5.4% (active)	9.09% (active)
C=CCn1cc(-c2nc3ccccc3s2)c2cc(-c3ccc4c5c(cccc35)C(=O)N(CCN3CCNCC3)C4=O)ccc21	4.31% (active)	46.7%	13.7%	90.3%	88.5%	101%	68.1%	105%	91.8%	83.1%	82.4%	91.3%	90.7%	26.8%	-65.8% (active)	29.7%	87.5%	98.5%
FC(F)(F)c1cccc(-c2cn3c(ccc4ccccc43)n2)c1	95.1%	94.4%	94.8%	102%	97.7%	85.7%	81.5%	97.2%	104%	92.6%	46.5%	91.1%	100%	89.5%	41%	88%	105%	91%
CC(C)CSc1nc(NN)c(C#N)c(-c2ccc(F)cc2)n1	74.8%	61.2%	72%	89.4%	57.8%	60.9%	72.5%	59.1%	78.3%	50.8%	66.7%	85.3%	78.9%	91.9%	73.8%	68.9%	54.4%	58.1%
CCCCCCCCCCCC(=O)NCCC[N+](C)(C)CC(=O)[O-]	68.8%	93.2%	96.9%	90.2%	97.7%	103%	76.7%	99.8%	105%	102%	92%	85.5%	88.7%	109%	99.8%	89.9%	96%	86.6%
C=C(C)[C@@H]1C[C@H](O)Cc2cc(F)ccc2N1	83.2%	74.8%	96.5%	85.5%	108%	102%	108%	111%	96.8%	93.6%	95.6%	98.1%	97.7%	91.9%	103%	92.9%	118%	106%
COc1ccc(C2C(C#N)=C(N)Oc3c2ccc2ccccc32)cc1 (stereo unspecified)	37.4%	44.3%	56.5%	73.3%	62.3%	57.8%	41%	15.4%	47.1%	5.02% (active)	31%	61%	-49.8% (active)	19%	13.2%	23.5%	74.4%	29%
CN1C(=O)N(C)C2C1NN=c1s/c(=C\C=C\c3ccccc3)c(=O)n12 (stereo unspecified)	24.3%	84.9%	79.7%	85.9%	81.9%	65.7%	50.7%	12%	59.6%	36.4%	53.1%	55.2%	4.66% (active)	40%	-94.6% (active)	31.8%	63.1%	23.2%
O=[N+]([O-])c1cnc(Sc2ccncn2)s1	-69.7% (active)	-64.1% (active)	73.3%	94.1%	53.9%	114%	-80.7% (active)	-95.5% (active)	58%	67%	-13.9% (active)	103%	27.2%	-80.9% (active)	31.5%	-48.5% (active)	6.85% (active)	75.9%
CNC(=S)NNC(=O)C1CC1	67.5%	98.9%	94.7%	107%	113%	105%	118%	116%	112%	110%	104%	92.1%	114%	112%	96.9%	101%	110%	109%
CSc1nc2c(c(=O)[nH]1)C(c1ccc(C)cc1)C=C(C(=O)O)N2 (stereo unspecified)	117%	112%	105%	114%	113%	115%	107%	123%	86.3%	109%	96.6%	93.6%	102%	99.8%	101%	109%	102%	112%

Source: PubChem BioAssay (NCI)
